# Out of some 3,300 compounds screened, about 280 (8.5%) were called active. Only a selection was taken, and actives are over-represented in it overall. A number with no mark means an inactive call.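 How the source made its calls: active means mean growth inhibition over the two runs of 50% or more; inactive means mean growth inhibition under 50%.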
# Experiment: A549 NSCLC cell proliferation inhibitors – ATP luminescence, human non-small cell lung line, primary screen (AID 371);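 further: compound exposure lasted 72 h before the ATP read; 0% = untreated cell signal and 100% = no luminescence left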
# Conditions: at 10 µM, hits give high values
row,SMILES,growth inhibition
1,CCCCOC(=O)C(C)c1c(C)[nH]c(=S)[nH]c1=O (stereo not given),5.11%
2,CCCCOc1ccc(C(=O)Nn2cnnc2)cc1,-2.48%
3,N#CCSc1nc2c(c(=O)n1Cc1ccco1)C1(CCCC1)Cc1ccccc1-2,30.2%
4,CCCCC(=O)O[C@H]1CC[C@H]2[C@@H]3CCc4cc(O)ccc4[C@H]3CC[C@]12C,92.3% (active)
5,CCN1CCc2c(C#N)c(N3CCCCC3)nc(NCc3ccccc3)c2C1,88.8% (active)
6,CC1(C(=O)CSc2nc3ccccc3s2)CCC(=O)O1 (stereo not given),3.38%
7,COc1cccc(OC)c1-c1nn2c(-c3ccccc3Cl)nnc2s1,21%
8,CCCOC(=O)C1[C@H]2C(=O)N(Cc3ccco3)C[C@]23C=C[C@H]1O3 (stereo not given in full),9.74%
9,c1ccc(CN2CCN(c3nc(-c4ccccn4)nc4ccccc34)CC2)cc1,60% (active)
10,CC(C)(C)C1CCC2(CC1)C(C#N)=C(SCC(=O)Nc1ccccc1)NC(=O)C2C#N (stereo not given),70.2% (active)
11,Oc1ccccc1CNn1cnnc1,7.07%
12,O=C(Nc1ccc(Cl)cn1)C1CCCN1S(=O)(=O)c1ccccc1 (stereo not given),-16.6%
13,CCc1nc(N2CCN(C(=O)c3ccccc3)CC2)c(C#N)c2c1COC(C)(C)C2,36.6%
14,COCCCNC(=O)c1c(N)n(/N=C/c2cccnc2)c2nc3ccccc3nc12,4.43%
15,CCOC(=O)c1cc2c(=O)n3cccc(C)c3nc2n(C)c1=N,27.1%
16,Cc1c(Cl)c(C(F)(F)F)nn1CC(=O)N1CCSCC1,8.88%
17,CC(=O)O[C@@]12CO[C@@H]1C[C@H](O)[C@@]1(C)C(=O)[C@H](O)C3=C(C)[C@@H](OC(=O)[C@H](O)[C@@H](NC(=O)OC(C)(C)C)c4ccccc4)C[C@](O)([C@@H](OC(=O)c4ccccc4)[C@H]21)C3(C)C,55.2% (active)
18,c1cncc(-c2nnc3sc(C4CCCCC4)nn23)c1,25.4%
19,COC(=O)c1ccn(C(=O)c2ccc(Cl)cc2)n1,3.19%
20,CC(=O)O[C@H]1C(=O)[C@]2(C)[C@H]([C@H](OC(=O)c3ccccc3)[C@]3(O)C[C@H](OC(=O)[C@H](O)[C@@H](NC(=O)c4ccccc4)c4ccccc4)C(C)=C1C3(C)C)[C@]1(OC(C)=O)CO[C@@H]1C[C@@H]2O,65.8% (active)
21,COc1cccc(Cn2c(NCc3ccco3)nc3c2c(=O)n(C)c(=O)n3C)c1,51.8% (active)
22,COc1cccc(-c2nc(N3CCC(C)CC3)c3ccccc3n2)c1O,53.7% (active)
23,COc1cc(C(=O)Nc2ccc(O)cc2C(=O)O)ccc1OC(C)=O,2.72%
24,Cn1c(=O)c2c(nc(NCc3ccc4c(c3)OCO4)n2Cc2ccccc2Cl)n(C)c1=O,20.1%
25,CC1(C)Cc2c(c(-c3ccccc3)nc(N3CCCC3)c2C(N)=O)CO1,7.2%

row,SMILES,growth inhibition
1,Cc1c(/C(O)=C2\C(=O)C(=O)N(CCN(C)C)C2c2cccs2)cnn1-c1ccccc1 (stereo not given),0.12%
2,CN(C)CCCN1c2ccccc2Sc2ccc(Cl)cc21,92.2% (active)
3,CCCCCCSC1=C(C#N)C(c2ccccc2)CC(=O)N1 (stereo not given),17.1%
4,CCCCOC(=O)CSC1=C(C#N)C(c2ccccc2OC)C(C#N)C(=O)N1 (stereo not given),6.07%
5,O=c1[nH]c(=O)n([C@H]2C[C@H](O)[C@@H](CO)O2)cc1F,71% (active)
6,CN(C)CCCn1c(NC(=O)C2CCCCC2)nc2ccccc21,1.53%
7,N#Cc1ccc(-c2ccco2)nc1SCC(=O)c1ccc(Cl)cc1,36.8%
8,COc1ccc(C(O)C(CN2CCOCC2)c2ccccc2)cc1 (stereo not given),2.01%
9,CCCCOc1ccc(CSC(CC(=O)O)C(=O)O)cc1 (stereo not given),-2.76%
10,CCCCCOc1ccc(C(=O)NCC(=O)NCC(=O)OCC)cc1,36.1%
11,Nc1c(Br)cc2oc(-c3ccccc3)nc2c1Br,31.4%
12,COC(=O)CNC(=O)c1c(C)cc(=O)oc1C,0.81%
13,COc1cc2nc(N3CCN(C(=O)C4CCCO4)CC3)nc(N)c2cc1OC (stereo not given),15.4%
14,O=C1C(=O)N(Cc2cccnc2)C(c2ccccn2)/C1=C(/O)c1ccc(F)cc1 (stereo not given),1.96%
15,C#CC1CN(Cc2ccccc2)CC(C#C)N1C (stereo not given),4.27%
16,CN1Cc2c(N3CCOCC3)nc(SCc3ccccc3)c(C#N)c2CC1(C)C,45.5%
17,Cn1c(=O)c2c(nc(NCc3ccc4c(c3)OCO4)n2Cc2ccc(F)cc2)n(C)c1=O,74.4% (active)
18,CCN(CC)CCN1C(=O)C(O)=C(C(=O)c2cc3ccccc3o2)C1c1cccnc1 (stereo not given),-1.01%
19,CCOC(=O)C(C(=O)OCC)N(C#N)c1nc(SC)nc(N(C)C)n1,-4.38%
20,OCCN=C(c1ccccc1)C12CN3CN(CN(C3)C1)C2,-0.01%
21,COc1cc(C2C(C#N)=C(N)Oc3cc(C)n(CCN4CCOCC4)c(=O)c32)cc(OC)c1OC (stereo not given),3.04%
22,CCc1ccccc1NC(=O)CSC1=C(C#N)C(c2ccc(O)c(OC)c2)C2=C(CCCC2=O)N1 (stereo not given),35%
23,O=C1NC(=O)C(c2cn(-c3ccccc3)nc2-c2ccc(F)cc2)N1 (stereo not given),10.6%
24,C[C@@H]1C[C@H](Nc2ccccc2)c2ccccc2N1C(=O)c1cccnc1,53.7% (active)
25,CCOc1ccc(S(=O)(=O)N(C)CCO)cc1-c1nc2c(C(C)(C)C)nn(C)c2c(=O)[nH]1,22%

row,SMILES,growth inhibition
1,O=c1[nH]c(CN2CCCCC2)nc2c1C1(CCCC1)Cc1ccccc1-2,2.71%
2,CC(C)(C)n1cnc2cc(NS(=O)(=O)c3ccc(Br)cc3)ccc21,61.4% (active)
3,Clc1ccc(-c2nn3c(-c4cccc(Cl)c4)nnc3s2)cc1,22.7%
4,O=C(CCC1CCCC1)N1CCC(N2CCN(c3ccccc3)CC2)CC1,17.9%
5,COc1cccc2c1C(=O)c1c(O)c3c(c(O)c1C2=O)C[C@@](O)(C(C)=O)C[C@@H]3O[C@H]1C[C@H](N)[C@H](O)[C@H](C)O1,94.4% (active)
6,Cn1c(=O)n(C)c2cc(C(=O)c3ccccc3)ccc21,5.5%
7,CCNC(=O)COn1c(SCC(=O)NCC)nc2ccccc2c1=O,-0.37%
8,CN(C)c1cccc2c(S(=O)(=O)N3CCOCC3)cccc12,15.9%
9,O/N=C/c1ccc(OCC(O)COc2ccc(/C=N/O)cc2)cc1,-5.19%
10,C/C=C/c1ccccc1OCc1ccc(C(=O)O)o1,6.28%
11,C=CCN(CC=C)c1nc2ccccc2nc1C(C#N)C(=O)OC(C)C (stereo not given),23.2%
12,CN(C)CCCN1c2ccccc2Sc2ccccc21,29.4%
13,CCOC(=O)Cc1[nH]nc2c1C(c1cc(OC)ccc1OC)C(C#N)=C(N)O2 (stereo not given),-2.35%
14,COCc1cc(=O)[nH]c(Nc2nc3ccccc3o2)n1,66.6% (active)
15,CCOc1cc2nc(-c3ccc(OC)c(OC)c3)nc(N3CCOCC3)c2cc1OC,66.5% (active)
16,Cc1ccnc(N2CCN(c3c4c(c(C#N)c5nc6ccccc6n35)CCC4)CC2)c1,7.43%
17,Cc1cc(=O)oc(C)c1C(=O)NCC(C)NC(=O)c1c(C)cc(=O)oc1C (stereo not given),0.25%
18,CCOC(=O)c1nc2nc(C)c(Cl)c(=O)n2[nH]1,-2.82%
19,CCN(CC)CCN1C(=O)C(=O)/C(=C(/O)c2ccc(OC)cc2)C1c1ccco1 (stereo not given),2.24%
20,C=CCOc1nc(-c2ccncc2)nc2ccccc12,18.5%
21,Nc1c(C(=O)NCc2ccco2)sc2nc(N3CCOCC3)c3c(c12)CCCC3,18.2%
22,O=C1OC2CCC1(c1ccccc1)C2 (stereo not given),-2.09%
23,CCOC(=O)c1[nH]c2cc3c(cc2c1NC(=O)CN1CCc2ccccc2C1)OCO3,12.5%
24,COc1ccc2[nH]c(C)c(C(=O)CN3CCOCC3)c2c1,-6.74%
25,CCOC(=O)c1[nH]c2ccc(OC)cc2c1NC(=O)CN1CCN(c2ccccn2)CC1,0.14%

row,SMILES,growth inhibition
1,CCOC(=O)c1[nH]c2ccc(Br)cc2c1NC(=O)CCN1CCC(C(=O)OCC)CC1,41.5%
2,COC(=O)c1ccc(=O)n(Cc2ccc3c(c2)OCO3)c1,8.75%
3,COc1ccc(C(=O)CSC2=C(C#N)C3(CCCCC3)C(C#N)=C(N)N2)cc1,49.2%
4,Cc1cc(NCCNC2=CC(=O)CCC2)nc2ccccc12,3.87%
5,COc1cc(C2Nc3cccc4cccc(c34)N2)cc(OC)c1OC(C)=O,68.5% (active)
6,CC(C)C1Cc2c(C#N)c(N)n(C)c(=S)c2CO1 (stereo not given),11.2%
7,CN1CCN(CCCN2c3ccccc3Sc3ccc(C(F)(F)F)cc32)CC1,93.1% (active)
8,CC(C)(C)NCc1cc2ccccc2[nH]c1=O,4.01%
9,FC(F)(F)c1cccc(-n2cccc2/C=N/n2cnnc2)c1,9.69%
10,CCCCSc1nc(N)c(C#N)c(-c2cccs2)c1C#N,40.8%
11,CCCc1cc(=O)oc2c(CN3CCN(C)CC3)c(O)c(Cl)cc12,1.1%
12,CCOc1ccc(NC(=O)c2nn(C)cc2Br)cc1,20.1%
13,CCCc1[nH]n(-c2nc3ccccc3s2)c(=O)c1C=NCCN1CCOCC1,3.16%
14,Cc1ccc(C(C)C)c(OCCNc2nc3c(c(=O)n(C)c(=O)n3C)n2C)c1,20.2%
15,Oc1ccccc1-c1nc(NCc2ccco2)c2ccccc2n1,31.9%
16,CCSc1nnc(NC(NC(=O)c2ccco2)(C(F)(F)F)C(F)(F)F)s1,-2.3%
17,CCCCCNc1nc(N2CCCC2)c2c(c1C#N)CCN(C)C2,95.5% (active)
18,CCOC(=O)C1=C(C)NC(SCC(=O)Nc2nc(C)cs2)=C(C#N)C1c1cccs1 (stereo not given),86.8% (active)
19,COC(=O)c1[nH]c2cc(OC)ccc2c1NC(=O)CN1CCC(C(N)=O)CC1,-2.17%
20,O=C(Cc1ccccc1)Nc1cccc(-c2nnc(-c3ccco3)o2)c1,24%
21,O=C1CC(NCc2ccc3c(c2)OCO3)C(=O)N1Cc1ccc2c(c1)OCO2 (stereo not given),0.14%
22,CCn1cc(C(=O)NCc2ccccn2)c(=O)c2cc(F)c(N3CCN(C)CC3)cc21,-0.7%
23,O=C(Cc1cscn1)c1ccc(O)cc1O,2.87%
24,CC1(C)Cc2c(c(N3CCOCC3)nc3snc(N)c23)CO1,91% (active)
25,CCCC(=O)Nn1cnc2c(c1=O)C1(CCCC1)Cc1ccccc1-2,5.85%
